This passage reports activity change, negative = inhibition results from PubChem BioAssay AID1259415 (National Center for Advancing Translational Sciences (NCATS), 2018).

Several values for one entry are separate records, joined by “and”; a condition that tells them apart may be missing. Identical values can stand only once. The campaign covered roughly 410,000 compounds. About 18,000 (4.4%) were called active. Roughly 7% stayed inconclusive and do not appear here. No stated cut-off is given here; in the data, active means activity change below about -60%; inconclusive means no clear call, values can overlap the other calls; inactive means above about -39%. Only a selection was taken, and actives are over-represented in it overall. A structure can be active in one record and inactive in another.
On the % scale 0 is the no-effect control and ±100 the full control effect.

A short description of the test: qHTS Assay for inhibitors of the human cytomegalovirus (HCMV). As to conditions: HFF cells, HCMV-luciferase reporter, 72 h; at 57.5 µM; stronger effect = lower value. The gist of the method:
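Two-dose cell screen: HFF monolayers treated with compounds and infected with luciferase-expressing HCMV at 1 PFU/cell, 72 h at 37C, then lysed for luciferase measurement.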
Background: Quantitative high-throughput screening tests each substance at several concentrations.
For the compound `CCOC(=O)c1c(S(=O)(=O)NCC(=O)Nc2ccc(Cl)c(C(F)(F)F)c2)c(C)n(C)c1C`, the activity change, negative = inhibition was -27.1% (inactive).
To `COc1ccc(-n2nc(C(=O)NCCc3ccc(Cl)cc3)c3c4ccccc4n(C)c3c2=O)cc1Cl` belongs 1.81% (inactive); to `CCOC(=O)CNC(=O)N1Cc2cc(N3CCCCC3)ccc2-n2nncc2C1`, -62.1% (active).
With `CCOc1ccc(CCN2C(=O)C(=O)N([C@@H](CC(C)C)CN3CCC[C@H]3CN3C(=O)C(=O)NC[C@@H]3Cc3ccccc3)C[C@@H]2CC(C)C)cc1` the figure was -7.85% (inactive); with `COCCNC(=O)c1ccc(-n2c(SCc3cccnc3)nc3ccccc3c2=O)cc1`, -38.3% (inactive).
With `COc1ccc(S(=O)(=O)N2CCOCC2)cc1NC(=O)CSc1nnc(NC2CC2)s1` the figure was 18.1% (inactive); with `O=C(Cn1c[n+](CC(=O)c2ccc([N+](=O)[O-])cc2)cn1)c1ccc([N+](=O)[O-])cc1`, -34.4% (inactive) and -92.6% (active); with `COC(=O)c1cc(NC(=O)c2cnc(SC)nc2-c2ccccc2)cc(C(=O)OC)c1`, 22.8% (inactive).
Consider `CCC1NC(=O)c2cccnc2-n2c1nc1ccc(C)cc1c2=O` (stereo not drawn), for which the activity change, negative = inhibition is -2.47% (inactive).
To `CC1CCC(C(C)C)C(=O)/C1=C\c1ccc(NC(=O)CCC(=O)O)cc1` (stereo not drawn) belongs -26.4% (inactive).
Take `CSc1nc2ccc(C)cc2c(=O)n1-c1cccnc1`: the activity change, negative = inhibition was -87.3% (active).
To `OCC1(CCc2ccccc2)CCN(Cc2ccc3nsnc3c2)CC1` belongs 13.2% (inactive).
With `CCOC(=O)c1ccccc1NC(=O)c1nn(-c2ccc(OC)c(Cl)c2)c(=O)c2c1c1ccccc1n2C` the figure was 11.6% (inactive); with `CCOC(=O)Cc1csc(NC(=O)CN(C)S(=O)(=O)c2ccc3c(c2)CCC(=O)N3)n1`, 14.5% (inactive); with `O=c1[nH]c2ccccc2n1C1CCN(C(c2ccccc2)c2nnnn2Cc2ccccc2)CC1` (stereo not drawn), -93.7% (active).
To `O=c1c2ccccc2c(-c2ccccc2)nn1-c1ccccn1` belongs -24.2% (inactive); to `CN(C)c1ccc(NC(=O)CSc2nc(-c3ccco3)cc(C(F)(F)F)n2)cc1`, 13.1% (inactive); to `C[C@]12CC[C@H](O)C[C@H]1CC[C@@H]1C2CC[C@]2(C)[C@@H](C3=CC(=O)OC3)[C@@H](O)C[C@]12O` (stereo partly drawn), -99.6% (active).
Regarding `Cc1cccc(N=Nc2c(O)[nH]c3ccc(F)cc23)c1`, the activity change, negative = inhibition is 101% (inactive).
Regarding `CC(C)CNc1ncnc2c1nnn2C`, the activity change, negative = inhibition was -27.2% (inactive).
To `CC(C)CNC(=O)CC(c1ccccc1)c1c(O)ccc2ccccc12` (stereo not drawn) belongs 16% (inactive); to `Cc1[nH]n(-c2cccc(Cl)c2)c(=O)c1-c1ccc(Cl)cc1`, -66.9% (active).
With `O=C(NCc1nnnn1-c1ccc(Cl)cc1)c1ccc2c(c1)OCO2` the figure was 21% (inactive); with `Cc1ccsc1C(=O)OCC(=O)c1cc(C)n(CC2CCCO2)c1C` (stereo not drawn), -75.9% (active).
To `Cc1ccc(Cl)cc1NC(=O)NC1COc2ccccc2C1` (stereo not drawn) belongs -3.29% (inactive); to `CC(=O)c1cccc(NC(=O)c2nc(-c3ccccc3)n(-c3cccc(C)c3)n2)c1`, -18.5% (inactive); to `CCCCC(=O)NC(c1ccc(OC)c(OC)c1)c1ccc2cccnc2c1O` (stereo not drawn), -103% (active).
Consider `Cc1cccc(NC(=O)Cn2c(=O)n(CCC(C)C)c(=O)c3cccnc32)c1`, for which the activity change, negative = inhibition is 28.9% (inactive).
Regarding `CCOC(=O)N1CCN(C(c2ccnc3ccccc23)c2nnnn2-c2c(C)cccc2C)CC1` (stereo not drawn), the activity change, negative = inhibition is -0.353% (inactive).
To `CS(=O)(=O)c1ccc(-c2nnc(NC(=O)c3ccc4c(c3)OCCO4)o2)cc1` belongs -0.462% (inactive); to `O=C(COc1ccccc1)NCc1ccc2c(c1)CCN2C(=O)c1ccc(F)cc1`, -6.87% (inactive).
With `Cc1cc(C(=O)CSc2nc(N)cc(=O)[nH]2)c(C)n1-c1cccc(F)c1` the figure was -80.8% (active); with `COC(=O)C(C)C1Sc2ccccc2NC1=O` (stereo not drawn), -14.8% (inactive).
With `C=CCN1C(=O)C(O)(CC(=O)c2ccccn2)c2ccccc21` (stereo not drawn) the figure was 51.3% (inactive).
As for `CCOC(=O)C1(C(F)(F)F)N=C(N(C)C)OC(N(C)C)=N1`, the activity change, negative = inhibition was 9.94% (inactive).
With `CC(C)(C)Oc1ccccc1Nc1nc(NCCO)nc(N2CCCC2)n1` the figure was 1.45% (inactive).
In the case of `Cc1cccc(-c2nc(SCc3ccc(Br)cc3)n3[nH]c(=O)cc3n2)c1`, the activity change, negative = inhibition was -0.292% (inactive).
To `O=C(CC(n1cncn1)C(Cl)(Cl)Cl)c1ccc([N+](=O)[O-])cc1` (stereo not drawn) belongs -0.398% (inactive); to `COc1ccc(OC)c(Cc2cnc3nc(N)nc(N)c3c2C)c1`, -98.1% (active); to `O=C(CCn1nnc2ccccc21)OCC(=O)c1ccc([N+](=O)[O-])cc1`, 2.27% (inactive).
`COc1ccc(S(=O)(=O)N2CCN(c3ccc(F)cc3)CC2)cc1-c1noc(C)n1`: the activity change, negative = inhibition was -18.6% (inactive).
With `CC(=O)N1c2ccc(S(=O)(=O)N3CCCCCC3)cc2CC1C(=O)NCc1ccccc1C` (stereo not drawn) the figure was 8.34% (inactive); with `CC1CCCN(S(=O)(=O)c2ccc(C(=O)Nc3nnc(-c4ccncc4)o3)cc2)C1` (stereo not drawn), -96.5% (active).
To `CCN(CC)S(=O)(=O)c1ccc2c(c1)nc(CN(C)C(=O)Nc1ccc(Cl)cc1)n2C` belongs 9.69% (inactive); to `COc1ccccc1NC(=O)COc1ccc(C(=O)OCC(=O)N(C(C)C)C(C)C)cc1OC`, -9.98% (inactive).
For `CCc1cccc(NC(=O)CN(C)S(=O)(=O)c2ccc3[nH]c4c(c3c2)CCCC4)c1`, the activity change, negative = inhibition was 3.8% (inactive).
Turning to `Oc1c(C(c2ccc(F)cc2)N2CCN(Cc3ccccc3)CC2)sc2nc(-c3ccco3)nn12` (stereo not drawn), the activity change, negative = inhibition was -3% (inactive).
Consider `CC(=O)c1cccc(NC(=O)C2CCCN(S(=O)(=O)c3cccc4nonc34)C2)c1` (stereo not drawn), for which the activity change, negative = inhibition was 8.09% (inactive).
